Assay results published in PubChem BioAssay AID1446 (The Scripps Research Institute Molecular Screening Center, 2008).
Among all 220,000 compounds or so, about 2,400 (1.1%) were called active. The sample holds actives, similar compounds and a random draw of the others, so the mix is not that of the screen. A number with no mark means an inactive call.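 How the source made its calls: active means inhibition above the campaign mean plus 3 SD over all tested compounds (cut at about 24% in these data); inactive means the rest.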

Assay: reduced viability of JAK2V617F-dependent Ba/F3 cells, primary screen, JAK2V617F inhibitor project, cell-based, Ba/F3 EpoR-JAK2V617F, luminescence (AID 1446);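 further: cytokine-independent growth of Ba/F3 cells driven by EpoR plus mutant JAK2; 0% = DMSO-treated cells and 100% = JAK inhibitor I control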
Conditions: ATP luminescence, at 5.6 µM, hits give high values

Row | Structure (SMILES) | inhibition
1 | Cc1cc2c(cc1C)[n+](C)cn2CC(O)COCC1CC=CCC1 (stereo unspecified) | 44.4% (active)
2 | COc1ccc2nc(Nc3nc4ccc(NC(C)=O)cc4s3)sc2c1 | -4.43%
3 | O=C(CCl)Nc1ccc(Sc2ccc(NC(=O)CCl)cc2)cc1 | 39.2% (active)
4 | CSc1nc(N(C)NC(=O)c2cccc(C)c2)c2ccccc2n1 | 93.6% (active)
5 | COc1cc2c(cc1/C=C1/NC(=O)N(c3ccccc3)C1=O)OCO2 | 0.39%
6 | CC1=NOC(=O)/C1=C\c1ccccc1 | -4.85%
7 | CSc1sc(C(=O)NC(=O)NCc2cccnc2)c(C)c1-c1ccon1 | -1.98%
8 | Cc1c(/C=N\NC(=O)c2cc3ccccc3o2)c2ccccc2n1C | 34.8% (active)
9 | COc1ccccc1N1CCN(Cc2ccc(OC)c3ccccc23)CC1 | 26.8% (active)
10 | COc1ccc(Nc2cc(C)nc(-n3nc(C)cc3C)n2)cc1 | 76.7% (active)
11 | CC(C)(C)C(=O)OCc1nc(-c2ccc(O)c(O)c2)cs1 | 83.4% (active)
12 | Cc1ccc(-c2cc(C(F)(F)F)n3ncc(C(=O)N4CCCCC4c4cccnc4)c3n2)cc1 (stereo unspecified) | -1.34%
13 | COc1ccc2nc(/N=C(\N)NC(=O)Nc3ccccc3)nc(C)c2c1 | 30.8% (active)
14 | Nc1ncc(-c2cc3ccccc3oc2=O)s1 | 6.85%
15 | COc1ccc2c(c1OC)C(=O)OC2Nc1nc(-c2ccccc2)cs1 (stereo unspecified) | 68.6% (active)
16 | COc1ccc(Cc2nnc(N/N=C/c3ccccc3O)[nH]c2=O)cc1OC | 24.2% (active)
17 | CCOc1cc(/C=C2/C(=N)N3OC(C)=CC3=NC2=O)ccc1OC | 1.56%
18 | Cc1ccc(Cl)cc1N1CCN(C(=O)c2cccc3c(=O)c(C)c(-c4ccccc4)oc23)CC1 | -6.79%
19 | Cc1cc(C)nc(SCC(=O)N(C)C)n1 | -5.1%
20 | CN(C)c1ccc(Nc2c3c4c(cccc4n(C)c2=O)C(=O)c2ccccc2-3)cc1 | 2.4%
21 | CCOC(=O)N1CCN(C(=O)C2CCN(c3ncnc4c3sc3cccc(F)c34)CC2)CC1 | 43.9% (active)
22 | OCC1(Cc2ccccc2C(F)(F)F)CCN(Cc2ccncc2)CC1 | 3.31%
23 | COC(=O)c1cc2c(ccn2C)n1C | -1.58%
24 | Cc1ccc(-c2cc(=O)c3ccc(F)cc3[nH]2)cc1 | -1.31%

Row | Structure (SMILES) | inhibition
25 | O=C(Cc1ccccc1)Nc1c(Cl)ccc2nsnc12 | -3.82%
26 | CCC(C)C(=O)Nc1cc([N+](=O)[O-])ccc1Cl (stereo unspecified) | -3.84%
27 | CN(Cc1nc2ccc(F)cc2[nH]1)Cc1nc(CC2CC2)no1 | -1.61%
28 | Cc1nc(Cl)c(C#N)c2c1CCCC2 | -4.53%
29 | Cc1oc2c(c1C(=O)N1CCOCC1)C(=O)c1ccccc1C2=O | 3.99%
30 | CC(C)(C)c1ccc(CCC2OCC(CN3CCOCC3)O2)cc1 (stereo unspecified) | 0.42%
31 | COc1ccccc1/C=N\Nc1cc(C)nc(-n2nc(C)cc2C)n1 | -2.19%
32 | Cc1cc(C)nc(NS(=O)(=O)c2ccc(N/C=C\C(=O)c3cccs3)cc2)n1 | 2.57%
33 | O=C(Nc1cccc(F)c1)c1ccc(S(=O)(=O)N2CCCC2)cc1 | 2.9%
34 | CC(=O)Nc1ccc(/C(C)=N/NC(=O)CN(c2ccccc2Br)S(C)(=O)=O)cc1 | -0.87%
35 | C[C@H](NC(=O)c1ccccc1Cl)C(=O)OCCOc1cccc(Cl)c1 | -3.18%
36 | COc1ccc(F)cc1S(=O)(=O)Nc1ccc2c(c1)OCO2 | 0.08%
37 | O=C1CC(c2c(F)cccc2Cl)C(n2cncn2)C(O)=C1C1NCCc2ccccc21 (stereo unspecified) | -3.23%
38 | Cc1ccc(S(=O)(=O)N(C)C)cc1NC(=O)c1ccccc1Br | 2.86%
39 | OCCN1CCN(C(=S)c2ccc(-c3ccccc3)cc2)CC1 | -5.03%
40 | O=c1oc2ccccc2cc1-c1cn(-c2ccccc2)c(=S)[nH]1 | 35.7% (active)
41 | O=[N+]([O-])c1cc(C(F)(F)F)ccc1NN=C1CCCC1 | -0.95%
42 | COc1ccc(CC(=O)NCc2nnc(SCC(=O)Nc3nccs3)n2C)cc1 | -0.03%
43 | CCC1CCCCN1CCCNC(=O)C1CCC(Cn2c(=O)[nH]c3ccccc3c2=O)CC1 (stereo unspecified) | 2.93%
44 | O=C(O)CS/C(=C\c1ccc(F)cc1)c1nc2ccccc2s1 | -2.1%
45 | CC(CNS(=O)(=O)c1ccc(Br)cc1)CN(C)C (stereo unspecified) | -1.94%
46 | Cc1ccc(NC(=S)N(CCCN2CCC(C)CC2)Cc2ccco2)cc1 | 25.4% (active)
47 | CCCOC(=O)c1[nH]c2c(c1C)C(=O)CC(c1cc(OC)c(OC)c(OC)c1)C2 (stereo unspecified) | 17.1%
48 | Cc1ccc(NC(=O)CN(C)CC(=O)Nc2cccc(F)c2)cc1[N+](=O)[O-] | 32.7% (active)

Row | Structure (SMILES) | inhibition
49 | COc1ccc(C(=O)NC(Cc2ccc(OC(=O)c3ccc(OC)cc3)cc2)C(=O)O)cc1 (stereo unspecified) | -2.6%
50 | COc1cc2c(cc1OC)C(/C=C/c1ccco1)=NCC2 | 1.51%
51 | O=[N+]([O-])c1cccc(Nc2c3ccccc3nc3ccccc23)c1 | -2.83%
52 | CCOc1ccc(C2c3[nH]c4ccccc4c3CCN2Cc2cccn2-c2ncccn2)cc1 (stereo unspecified) | -1.83%
53 | Cc1ccc(NC(=O)OCc2cncs2)cc1 | 4.29%
54 | Cc1cc([N+](=O)[O-])ccc1NC(=O)c1ccc(NC(=O)C(C)C)cc1 | 0.7%
55 | COc1ccc(C2CC(=O)Nc3cc(C)c(C)cc32)c(OC)c1OC (stereo unspecified) | 0.14%
56 | C/[N+]([O-])=C\c1ccc([N+](=O)[O-])o1 | -0.25%
57 | CC1(C)CC(=O)C=C(N2CCCC2)C1 | -0.55%
58 | CN(C)CCNC(=O)/C(=C/c1cccc([N+](=O)[O-])c1)NC(=O)c1ccccc1 | 3.86%
59 | CC(C)OCCCNc1ncnc2c1[nH]c1ccc(F)cc12 | 64.7% (active)
60 | CCOC(=O)C1CCN(c2ncnc3c2oc2ccc(Br)cc23)CC1 | 0.71%
61 | CCn1c2ccccc2c2cc(NC(=O)CNC)ccc21 | -0.79%
62 | COc1ccc(CN(C)Cc2nc3cc(OC)c(OC)cc3c(=O)[nH]2)c(OC)c1 | 1.74%
63 | COc1ccc(N2CCN(Cc3cc(=O)oc4ccc5ccccc5c34)CC2)cc1 | 0.19%
64 | Cc1ccc(/C=N/NC(=O)COc2ccccc2-c2ccccc2)cc1 | 86.5% (active)
65 | COc1ccc(NC(=S)Nc2ccccc2Cl)cn1 | 4%
66 | Cc1onc(-c2ccc(Cl)cc2)c1-c1ccnn1S(=O)(=O)c1ccc(Cl)cc1 | -1.9%
67 | CCC(=O)N1CCCc2ccccc21 | -4.91%
68 | COc1ccc(-n2nnnc2-c2nc3ccccc3s2)cc1 | -2.25%
69 | COc1ccc(NC(=O)Nc2ccc3nc(C)c(C)nc3c2)cc1 | -2.47%
70 | Cc1[nH]n(C)c(=O)c1N=Nc1ccc(S(C)(=O)=O)cc1 | 1.06%
71 | CSc1ccc(CN2C(=O)NC3(CCCCCC3)C2=O)cc1 | -4.13%
72 | Cc1ccc(NC(=S)N(Cc2ccco2)C(C)c2cccs2)cc1 (stereo unspecified) | 3.37%

Row | Structure (SMILES) | inhibition
73 | O=C(COC(=O)c1ccc(O)cc1)Nc1nccs1 | 0.51%
74 | CCN(C(=O)COC(=O)c1cc(NS(=O)(=O)c2ccc(Cl)c([N+](=O)[O-])c2)ccc1O)C1CCCCC1 | -2.87%
75 | CC[n+]1c(C)n(-c2ccccc2)c2ccc(NC(C)=O)cc21 | 70.6% (active)
76 | Cc1nc(N2CCC(C)CC2)c2c(C)c(C(=O)Nc3cc(F)ccc3C)sc2n1 | 2.17%
77 | CC1(C)OC(=O)C(=CSc2ccc(C(C)(C)C)cc2)C(=O)O1 | -1.81%
78 | CC(=O)Nc1ccc(C(=O)/C=C/c2ccc[nH]2)cc1 | 0.42%
79 | COc1cc(OC)c(OC)cc1/C=N/Nc1ncnc2c1[nH]c1ccc(C)cc12 | -4.25%
80 | CC1(C)C2CC=C(/C=N/NC(=O)C3CC3)C1C2 (stereo unspecified) | -1.08%
81 | COC(=O)COc1cccc2c(=O)n(CC(=O)NCCc3ccc(OC)c(OC)c3)ccc12 | -2.26%
82 | Cc1ccc(N(C(=O)Cc2cccs2)C2C=CS(=O)(=O)C2)cc1Cl (stereo unspecified) | 3.93%
83 | CCOC(=O)c1ccc(NC(=O)Cn2cnc3cc(C)c(C)cc32)cc1 | 47.2% (active)
84 | COc1ccc(NS(=O)(=O)c2ccc(N3CCOCC3)c(NC(=O)c3ccccc3Br)c2)cc1 | 2.5%
85 | N#CC1(C#N)C(C(=O)C23CC4CC(CC(C4)C2)C3)C12CCOCC2 (stereo unspecified) | -2.53%
86 | CC(C)(C)c1ccc(C(=O)NCCn2c(N)c(C#N)c3nc4ccccc4nc32)cc1 | 1.57%
87 | CCOC(=O)c1cc(-c2nnc(-c3cc(OC)c(OC)c(OC)c3)o2)c(C)nc1C | 0.18%
88 | COc1ccc(OCC(=O)NNC(=O)c2cccc(C)c2)cc1 | -0.28%
89 | COC(=O)C(C)Sc1nc2c(c(=O)n(C)c(=O)n2C)n1Cc1cccc(C)c1 (stereo unspecified) | -3.92%
90 | Nc1cccc(CCc2nc3ccccc3[nH]2)c1 | -1.26%
91 | COc1cc(OC)cc(C(=O)N[C@H](C(=O)OCC(=O)NC(C)c2ccccc2)C(C)C)c1 (stereo partly specified) | -0.99%
92 | CCN1/C(=C/c2ccc3ccc(C)cc3[n+]2CC)Sc2ccccc21 | 100% (active)
93 | CC(=O)c1nnn(-c2ccc(Cl)cc2C#N)c1C | 0.95%
94 | Cc1ccc(CN(C)CC(=O)Nc2cccc([N+](=O)[O-])c2)o1 | -2.99%
95 | O=C(NC1CCCCC1)c1cc(C2CC2)on1 | -4.7%
96 | Nn1c(SCc2ccccc2)nnc1C1CCCCC1 | -0.47%
